# Data: PubChem BioAssay (NCATS)
# Results filed as inconclusive are left out. A call without a number means that no potency is given here. The source made the active and inactive calls. Calls come from the whole dose curve; as a rule, active = well fitted curve in the direction sought with a large enough effect; inconclusive = small, poorly fitted or top-dose-only effect, or another doubt; inactive = no such curve, though single readings can be large; an effect the other way counts as inactive or inconclusive.
# How the values were obtained:
# [1] = Quantitative High-Throughput drug screen in 47 multiple myeloma cell lines against the NCATS MIPE library collection: OCIMY1_PLB cell viability assay (AID 1918979); note: potency is the fitted concentration of half-maximal effect; for viability: series mostly up to about 46 µM
# In short: (§1)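 Readout: median RLU from CellTiter-Glo after 5 min at room temperature. Preceding step was 48 h drug treatment of 500 cells/well at 37 °C, 5% CO2, with DMSO-only and media-only control wells.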
# [2] = Quantitative High-Throughput drug screen in 47 multiple myeloma cell lines against the NCATS MIPE library collection: NCIH929_DSMZ cell viability assay (AID 1918978)
# In short: as §1
# [3] = Quantitative High-Throughput drug screen in 47 multiple myeloma cell lines against the NCATS MIPE library collection: MM1R_ATCC cell viability assay (AID 1918981)
# In short: as §1
# [4] = Quantitative High-Throughput drug screen in 47 multiple myeloma cell lines against the NCATS MIPE library collection: LP1_DSMZ cell viability assay (AID 1918982)
# In short: as §1
# [5] = Quantitative High-Throughput drug screen in 47 multiple myeloma cell lines against the NCATS MIPE library collection: KMS28PE_JCRB cell viability assay (AID 1918983)
# In short: as §1
# Note: nearly all actives have a fitted effect of over 35% in size.
SMILES,Potency [1],Potency [2],Potency [3],Potency [4],Potency [5]
CNC(=O)c1c(-c2ccc(F)cc2)oc2cc(N(CCO)S(C)(=O)=O)c(C3CC3)cc12,18.7 µM (active),–,–,–,–
CCCCC(F)(F)[C@@]1(O)CC[C@H]2[C@H](CC(=O)[C@@H]2CCCCCCC(=O)O)O1,inactive,inactive,inactive,inactive,inactive
C=CC[N+]1([C@H]2C[C@H]3[C@@H]4CC[C@H]5C[C@H](O)[C@@H](N6CCOCC6)C[C@]5(C)[C@@H]4CC[C@]3(C)[C@H]2OC(C)=O)CCCC1,inactive,–,inactive,–,–
